PrPC surface inh: cell surface PrPC inhibition, primary TR-FRET screen; TR-FRET read-out; inhibition, % at 13.8 µM; 370,000 compounds, 0.43% hits; AID 720596; in the data active = inhibition above about 24%; also: 0% = median of the test wells and 100% = reference compound wells
CCHF vOTU inh-1: CCHFV vOTU protease inhibition; Pep-AMC fluorescence; inhibition, % at 11.5 µM; 370,000 compounds, 0.55% hits; AID 651958; also: 0% = vehicle wells with enzyme and 100% = no enzyme wells
DUSP3 inh: inhibitors of human VHR1 phosphatase (DUSP3); P51452; 290,000 compounds, 0.52% hits; recombinant VHR phosphatase, pNPP absorbance; AID 1654; inhibition, % at 13.3 µM; in the data active = inhibition above about 50%
Target sequence (P51452 whole entry, looked up): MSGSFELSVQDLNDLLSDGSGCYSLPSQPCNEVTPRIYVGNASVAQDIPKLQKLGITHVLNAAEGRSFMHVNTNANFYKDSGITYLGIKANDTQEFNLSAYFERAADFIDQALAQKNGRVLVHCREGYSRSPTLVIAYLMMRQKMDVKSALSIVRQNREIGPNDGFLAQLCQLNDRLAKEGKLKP
MazF activator: increases E. coli MazEF RNase cleavage of RNA. AID 504720. 350,000 compounds, 0.32% hits. P0AE70. activation, % at 20 µM. FAM/BHQ RNA-DNA oligo cleavage fluorescence, 5 h; in the data active = activation above about 50%
Target sequence (P0AE70 whole entry, looked up): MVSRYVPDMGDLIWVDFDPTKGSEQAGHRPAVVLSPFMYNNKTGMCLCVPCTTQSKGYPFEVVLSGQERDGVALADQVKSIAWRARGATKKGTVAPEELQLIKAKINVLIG
Y pestis TopoI: Y. pestis Topo-I inhibition via cleavage products | activity, % at 10 µM | 360,000 compounds, 0.064% hits | Y. pestis Topo-I cleavage product accumulation, plate reader; in the data active = activity above about 50%, passing the limit was not always enough; inconclusive = no clear call, values can overlap the other calls
Vc quorum ag: quorum light induction in luxS cqsA deficient V. cholerae | V. cholerae BH1578 lux reporter, luminescence, 6 h | AID 588436 | 350,000 compounds, 0.16% hits | activation, % at 18.7 µM; in the data active = activation mostly above about 9.7%, no sharp cut-off; inconclusive = no clear call, values can overlap the other calls; inactive = mostly below about 3.7%
CCHF vOTU inh-2: confirmation of CCHF virus vOTU protease inhibitors | 1,900 compounds, 17% hits | Recombinant CCHFV vOTU, Pep-AMC fluorescence | AID 686976 | shares compounds with CCHF vOTU inh-1 | inhibition, % at 11.5 µM
* = called active by the depositor; i = inactive; u = inconclusive; x = no result given. A selection: hits, their analogues and other compounds. The true share with any hit is near 1.8%. Rule as the data show it, unless noted: active = inhibition above about 30%; inactive = the rest.

SMILES | PrPC surface inh | CCHF vOTU inh-1 | DUSP3 inh | MazF activator | Y pestis TopoI | Vc quorum ag | CCHF vOTU inh-2
OCCN(Cc1ccccc1)CC(O)COc1ccc(-c2ccccc2)cc1 (centres undefined) | -0.4 | 30.5* | 26.1 | -2.7 | 27.9 | -0.3 | -11.6
CCn1c(COc2ccc3ccccc3c2C)nnc1SCC(=O)Nc1cccc(C(=O)O)c1 | -10.4 | 32.9* | 10.1 | -7.5 | 29.9 | i | 3.8
CN(C)c1ccc(-c2[nH][nH]c(=O)c2NC(=O)c2ccccn2)cc1 | 1.4 | 112.8* | x | x | x | x | 1.6
Cc1ccc2nsnc2c1NC(=S)NC(=O)c1ccco1 | -13.0 | 58.5* | -6.7 | 3.4 | 3.7 | i | -9.6
O=C(O)CC/C(=C\c1ccc(N2CCCC2)c([N+](=O)[O-])c1)c1nc2ccccc2s1 | -13.4 | 33.5* | 14.7 | 2.9 | 29.2 | 0.4 | 9.5
O=C(NCc1ccncc1)C(=O)NCC1OCCN1S(=O)(=O)c1cc(F)ccc1F (centres undefined) | -0.3 | 8.4 | 1.2 | 1.9 | 4.5 | i | x
CCN1C(=O)c2cccc3c(NC(=O)c4ccccc4)ccc1c23 | -36.7 | 5.6 | 13.6 | -6.4 | 0.2 | x | x
CC1(C)Cc2c(cnn2-c2ccc(F)cc2)C(NC(=O)c2ccco2)C1 (centres undefined) | -0.9 | 1.5 | 33.3 | 5.6 | -1.1 | i | x
O=C(NCc1ccco1)c1ccc(Cl)c(S(=O)(=O)N2CCOCC2)c1 | 0.0 | -0.8 | 17.2 | 2.4 | 1.2 | -0.7 | x
CCOC(=O)C1=C(COC(=O)c2ccc3ccccc3c2O)NC(=O)NC1C (centres undefined) | 4.8 | 36.2* | x | -397.7 | 14.0 | 0.0 | -11.9
O=C(CCc1c[nH]c2ccccc12)Nc1ccc(Nc2ccccc2)cc1 | -10.5 | 3.2 | x | x | x | x | x
CC(O)(c1ccc(F)c(F)c1)c1nc(/C=C/c2ccc(C(F)(F)F)cc2)cs1 (centres undefined) | 7.0 | 32.5* | x | x | -20.7 | i | -5.6
O=C(NCCc1ccccc1Cl)[C@@H]1CCCN1C(=O)[C@@H](NS(=O)(=O)c1ccc(F)cc1F)C1CCCCC1 | 4.8 | 33.9* | x | x | x | x | -9.3
Cc1ccc(-n2c(SCC(=O)c3ccc(Br)cc3)nnc2-c2ccncc2)cc1 | 1.8 | 3.6 | x | x | x | x | x
COC(=O)CCC(=O)OC1(C)C(=O)C2=CN(C(CO)CO)C(c3ccc(OC)cc3)=CC2=C(Br)C1=O (centres undefined) | -4.2 | 31.0* | 3.5 | x | x | x | 17.8
CCOC(=O)C1(CCCc2ccccc2)CCN(C(=O)Cc2nonc2C)CC1 | 8.3 | 30.8* | 17.7 | 4.6 | 19.1 | i | -1.9
CCCCOc1cccc(C(=O)NCCc2ccccc2-c2ccccc2CCC(=O)NCc2ccccc2)c1 | 3.2 | 0.1 | x | x | x | x | x
CCOC(=O)CC[C@@]1(C(=O)OCC)C[C@@H](CC(=O)N2CCSCC2)C(=O)N2CCCC=C21 | -3.0 | -1.1 | x | x | x | x | x
Nc1nc2cc3c(cc2cc1C(=O)NCCc1c[nH]c2ccccc12)OCO3 | 17.0 | -14.5 | x | x | x | x | x
COCCNC(=S)Nc1ccc2nsnc2c1 | -15.3 | 99.6* | -0.1 | -2.3 | -0.9 | -0.1 | -15.5
CN(c1ccccc1)c1ccc(/C=C(/CCC(=O)O)c2nc3ccccc3s2)cc1[N+](=O)[O-] | -12.3 | 31.7* | x | -14.0 | 26.0 | x | 26.2
CCn1nc(/C=C/c2ccccc2)nc2c(=O)n(C)c(=O)nc1-2 | -20.2 | 124.3* | x | 9.5 | 0.7 | 0.7 | 106.8*
Cc1cc(=O)n(-c2ccc(C(=O)O)cc2)[nH]1 | -3.4 | 54.3* | 9.8 | 5.4 | 0.8 | -1.7 | -19.8
Nc1ccc(Br)c2cccnc12 | -3.9 | 101.4* | 18.5 | -23.7 | -1.9 | -0.3 | 0.6
CCc1cccc2c(C(=S)N3CCOCC3)c[nH]c12 | -5.0 | -10.2 | 13.8 | 3.3 | 3.9 | -0.2 | x
SMILES | PrPC surface inh | CCHF vOTU inh-1 | DUSP3 inh | MazF activator | Y pestis TopoI | Vc quorum ag | CCHF vOTU inh-2
CCSc1nsc(NC(=O)Nc2ccccc2F)n1 | 12.3 | 2.1 | -1.9 | 8.6 | 0.5 | i | x
C[C@@H]1/C=C/CC(=O)N[C@H](c2ccccc2)[C@H](C)/C=C/CC(=O)N[C@@H]1c1ccccc1 | -3.6 | 0.5 | x | x | x | x | x
O=C1Nc2ccccc2CCc2ccccc21 | -1.3 | -7.4 | x | -3.5 | 4.1 | i | x
Cc1cnc(C(=O)Nc2c(-c3ccccc3)[nH][nH]c2=O)cn1 | 1.9 | 20.5 | x | x | x | x | x
Cc1ccc(C(=O)Oc2coc(CSc3ncccn3)cc2=O)cc1[N+](=O)[O-] | 1.1 | x | x | x | x | x | x
O=C(COC(=O)c1ccc([N+](=O)[O-])s1)c1ccc[nH]1 | -18.8 | 58.3* | x | 4.7 | -4.9 | -7.1 | 49.5*
O=C1Nc2ccccc2/C1=N\N=C\c1ccc(O)c(O)c1 | -14.9 | 33.0* | 34.2 | 6.2 | -15.0 | -0.6 | 4.6
O=C(CSCc1ccc(Cl)cc1)Nc1ccc(-c2nnc(-c3ccccc3)o2)cc1 | 5.0 | 31.6* | 13.6 | -5.1 | 15.9 | 3.1 | -16.3
CC1=C(N2CC2)C(=O)C(CO)=C(N2CC2)C1=O | -38.6 | 35.5* | x | -5.6 | -6.9 | 5.6 | 4.7
CC1(C(=O)Nc2cccc(OC(F)(F)F)c2)Cc2c(-c3ccc4c(c3)OCO4)ccnc2O1 (centres undefined) | 4.0 | 31.1* | x | x | 1.2 | -0.9 | -11.1
COC(=O)C1CN(Cc2ccccc2)CCS(=O)(=O)N1Cc1ccc(OC)cc1 (centres undefined) | 10.6 | 2.8 | x | x | x | x | x
Cc1noc(NS(=O)(=O)c2ccc(NC(=O)c3oc4ccc(Cl)cc4c3C)cc2)c1C | 3.1 | 34.9* | 1.8 | 4.6 | 16.7 | -0.5 | 20.1
COc1cc(/C=C2\C(=N)N3N=C(C)SC3=NC2=O)cc(Cl)c1OCCOc1ccc(NC(C)=O)cc1 | -8.1 | 7.5 | 9.5 | 9.0 | -0.9 | -0.6 | x
O=C(O)c1ccc(NC2=C(N3CCOCC3)C(=O)c3ccccc3C2=O)cc1 | -6.9 | 56.9* | -1.6 | 4.6 | -10.3 | -0.2 | 23.0
COC(=O)[C@]12C[C@H](CC(=O)NCc3cccc(C(F)(F)F)c3)C(=O)N(Cc3ccc(Cl)cc3Cl)C1=C[C@H](C(C)(C)C)O[C@@H]2C | -11.5 | 31.8* | x | x | x | x | 15.0
CC(=O)CCC1C2C(O)C(C(C)C)C(OC(=O)/C=C/c3ccccc3)CC12C (centres undefined) | 4.7 | -0.4 | 6.5 | -3.9 | 27.5 | -0.4 | x
O=C(O)c1ccc(NC2=C/C(=N/S(=O)(=O)c3cccs3)c3ccccc3C2=O)cc1 | -27.5 | 110.1* | x | 2.8 | -8.7 | -1.4 | 104.8*
Cc1ccc(N2C(=O)[C@@H]3[C@H](C2=O)C2c4ccccc4C=CN2[C@@H]3C(=O)c2ccco2)cc1 (some centres undefined) | -3.8 | 77.7* | 25.0 | -18.4 | 5.7 | 0.8 | 101.3*
COc1ccc(-n2nc(C)c3c(=O)c4c([nH]c32)CCCC4)cc1 | 6.5 | 18.6 | -2.4 | 7.2 | 2.2 | i | x
CCCC[C@@H]1C=C(C(=O)O)[C@H](c2ccc(Cl)c(Cl)c2)N1S(=O)(=O)c1ccc(C)cc1 | 8.6 | 31.6* | x | -7.4 | 8.6 | -1.9 | 21.2
